Compound activity: PubChem BioAssay, National Center for Advancing Translational Sciences (NCATS)
KDM4E inh: inhibitors of human JMJD2E histone demethylase. B2RXH2. JMJD2E catalytic domain, FDH-coupled NADH fluorescence (FDH is formaldehyde dehydrogenase). Potency, µM (series often up to 57.1 µM), inactives show at the highest dose activity change, negative = inhibition, hits mostly inhibitors. 230,000 tested, 1.6% active; active = well fitted inhibition curve with a large enough effect, not every such curve was filed as active; inconclusive = small, poorly fitted or top-dose-only effect, or another doubt; inactive = no such curve, though single readings can be large or run the other way;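 note: potency is the fitted concentration of half-maximal effect; 0% = wells with enzyme and -100% = buffer wells without enzyme; nearly all actives have a fitted effect of over 50% in size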
Target sequence (B2RXH2 1-337 limits assumed): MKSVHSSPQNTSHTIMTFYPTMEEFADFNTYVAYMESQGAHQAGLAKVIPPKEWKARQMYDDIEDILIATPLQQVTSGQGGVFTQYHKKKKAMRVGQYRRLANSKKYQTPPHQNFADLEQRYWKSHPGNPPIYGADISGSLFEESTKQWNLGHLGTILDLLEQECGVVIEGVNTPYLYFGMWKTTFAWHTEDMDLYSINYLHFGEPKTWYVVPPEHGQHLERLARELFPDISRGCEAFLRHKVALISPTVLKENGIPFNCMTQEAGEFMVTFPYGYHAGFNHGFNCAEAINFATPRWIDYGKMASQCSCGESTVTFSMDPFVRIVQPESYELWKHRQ
Tau fluor cs: counter-screen for tau fibril formation inhibitors; tau K18 P301L Alexa594 fluorescence, heparin fibrillization; Potency, µM (top dose mostly 57.7 µM), inactives show at the highest dose activity change, negative = decrease; 280,000 tested, 0.93% active; AID 1463; note: potency is the fitted concentration of half-maximal effect; nearly all actives have a fitted effect of over 55% in size
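Human tau K18 P301L (15 uM unlabeled, 0.24 uM Alexa 594-labeled) in 100 mM sodium acetate pH 7 with 20 uM heparin, 6 hr at 37 C. ThT 30 uM added, 1 hr ambient; Alexa 594 FP and total fluorescence read at 555/632 nm.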
Coupling enz: coupling enzyme interference in Giardia aldolase counter-screen | coupling enzyme system counterscreen, AmpLite Red fluorescence | activity change, negative = inhibition, % at 58.2 µM, hits read low | 290,000 tested, 0.67% active; in the data active = activity change below about -30%
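Counterscreen of the coupled detection system alone, without aldolase: glyceraldehyde-3-phosphate coupling enzymes plus AmpLite Red readout. Compounds at 57.5 uM final, 10 min RT preincubation, 20 min RT reaction, fluorescence 525/598 nm.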
Tau fibril ThT: blocks human tau fibril formation measured by thioflavin T; recombinant tau K18 P301L (four-repeat tau fragment), heparin-induced fibrillization, ThT fluorescence; AID 1460; 270,000 tested, 2.1% active; Potency, µM (doses to about 57.4 µM), for the others: top-dose activity, negative = inhibition, usual class: inhibitors; P10636; note: potency is the fitted concentration of half-maximal effect; nearly all actives have a fitted effect of over 55% in size
Target sequence (P10636 561-689 P618L limits assumed): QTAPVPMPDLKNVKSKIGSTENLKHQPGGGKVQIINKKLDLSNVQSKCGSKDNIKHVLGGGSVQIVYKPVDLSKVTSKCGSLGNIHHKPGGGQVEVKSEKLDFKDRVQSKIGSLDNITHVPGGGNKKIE
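Heparin-induced fibrillization of the P301L-mutant K18 repeat-domain fragment of human tau was followed by ThT binding in quantitative high-throughput format.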
Tau FP inhib: blocks human tau fibril formation measured by polarization; P10636; K18 P301L tau heparin fibrillization, Alexa594 FP, 6 h; Potency, µM (doses to about 57.7 µM), for inactives: top-dose activity, negative = inhibition, hits mostly inhibitors; 280,000 tested, 0.39% active; AID 1468; note: potency is the fitted concentration of half-maximal effect; nearly all actives have a fitted effect of over 55% in size
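Human tau K18 […] P301L fragment, 15 uM unlabeled plus 0.24 uM Alexa 594-labeled tau (final), with compound and 20 uM heparin in 100 mM sodium acetate pH 7; 6 hr at 37 C, then Alexa 594 FP read.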
Starred values were filed as active, the others as inactive; ? = inconclusive; . = no result given; [ ] = remark or other dose. Sampled rows, rich in hits. Any-hit rate of the full collection: about 3%. Unless noted, calls come from the whole dose curve; as a rule, active = well fitted curve in the direction sought with a large enough effect; inconclusive = small, poorly fitted or top-dose-only effect, or another doubt; inactive = no such curve, though single readings can be large; an effect the other way counts as inactive or inconclusive. Unless noted, % is set by controls: 0 for no effect and ±100 for the full control effect.

SMILES	KDM4E inh	Tau fluor cs	Coupling enz	Tau fibril ThT	Tau FP inhib
COc1cccc(N2CCN(c3ncc4c(n3)CCN(Cc3ccc(Br)cc3)C4)CC2)c1	.	-16.5%	.	-17.4%	9.2%
COc1ccc(OC)c(-c2csc(NC(=O)CSc3ccc([N+](=O)[O-])cc3)n2)c1	-5.4%	11.2µM*[quencher]	-3.2	?	-3.8%
O=C(Oc1ccccc1C(=O)Nc1ccccc1)c1ccc(Br)c([N+](=O)[O-])c1	-25.6%	?	1.0	10µM*	?
CNCc1ccccc1Sc1ccc(O)c(O)c1	14.1µM*	?	-40.3*	3.98µM*	8.91µM*
CCCc1ccc(OCC(=O)Nc2scc(-c3cccs3)c2C(=O)OC)cc1	.	-23.4%	.	22.4µM*	?
Oc1ccc(/C=N/Nc2nc(-c3ccc(Cl)cc3)cc(C(F)(F)F)n2)cc1	-0.8%	25.1µM*[quencher]	-3.7	17.8µM*	?
Cc1nc(S/C(=C/c2ccc(-c3ccc(Cl)cc3)o2)C(=O)O)n[nH]1	-15.1%	?	-1.2	2µM*	5.9%
O=c1[nH]c(=O)c2nnc(N/N=C\c3ccc(O)cc3)nc2[nH]1	3.2%	-10.2%	3.3	3.98µM*	-1.0%
COc1cccc(C(C[N+](=O)[O-])c2c(C)[nH]n(-c3ccccc3)c2=O)c1 (stereo unspecified)	.	.	-44.3*	.	.
O=[N+]([O-])c1c(NCCCO)cc(Sc2ccc(Cl)cc2)c2nonc12	-3.2%	?	-27.6	12.6µM*	?
CCN1CCN(c2ccc(NC(=O)c3cccc(OCc4ccccc4)c3)cc2)CC1	0.3%	-4.6%	-5.7	-9.8%	-1.7%
COc1cccc(Cn2c(=O)c(-c3cc(F)cc(F)c3)nc3cnc(N4CCNCC4)nc32)c1	.	.	3.2	.	.
CN1CCC/C1=C1/C(=O)N(c2ccccc2)N=C1NC(=O)Nc1cccc(Cl)c1	-6.6%	?	2.1	8.91µM*	?
Cc1ccc(C=C2C(=O)c3ccccc3C2=O)o1	-1.4%	3.6%	0.8	8.91µM*	?
CCOc1ccc2oc(=O)cc(CN3CCN(c4ccc(Cl)cc4)CC3)c2c1	.	-15.8%	.	3.7%	0.5%
Cc1cc(N2CCCC2)ccc1/C=C1/C(=O)N(C)C(=S)N1C	-11.2%	-10.6%	0.0	?	?
COc1ccc(NC(=O)/C(C#N)=C\c2ccc(N3CCOCC3)o2)cc1	?	?	0.0	12.6µM*	17.1%
O=C(COC(=O)c1cc(-c2ccccc2)nc2ccccc12)Nc1ccc2c(c1)OCO2	62.5%	?	1.2	-3.6%	?
COc1ccc(-c2cc(C(=O)Nc3c(C)nn(Cc4ccc(F)cc4)c3C)no2)cc1OC	.	-4.6%	.	-2.5%	3.2%
Cc1ccc2[nH]c3c(c2c1)CN(C(=O)CN1CCN(c2cccc(C)c2C)CC1)CC3	22.4µM*	?	-29.8	?	-2.2%
Cc1ccc2c(c1)c1c3n2CCN(C(=O)C2CC2)C3CCC1 (stereo unspecified)	?	?	-36.4*	?	5.2%
Cc1ccc(NC(=O)c2c(NC(=O)c3ccccc3)sc3c2CCC3)cc1	.	-11.8%	.	-5.1%	-11.1%
CCOC(=O)C(=Cc1ccc(F)cc1)C(=O)OCC	-1.7%	4.2%	0.7	?	1.5%
O=C(COc1ccccc1)N(Cc1ccco1)c1ccc(O)cc1	-5.3%	-9.2%	8.9	0.8%	?
C[C@@H]1CC2C3CCC4=CC(=O)C=CC4(C)[C@@]3(F)[C@@H](O)CC2(C)[C@@]1(O)C(=O)CO (stereo partly specified)	.	-1.5%	0.1	-5.3%	0.3%
SMILES	KDM4E inh	Tau fluor cs	Coupling enz	Tau fibril ThT	Tau FP inhib
COCCOC(=O)c1[nH]c2c(c1C)C(=O)C(C(=O)OC)C(C)C2 (stereo unspecified)	?	-8.3%	-35.7*	-10.7%	-3.6%
Cc1cn(C2CC3OCC(NC(=O)C(NC(=O)OC(C)(C)C)C(C)OCc4ccccc4)C3O2)c(=O)[nH]c1=O (stereo unspecified)	.	.	4.1	.	.
COc1ccccc1CNC(=O)c1cnc2sc(N3CCCCCC3)nn2c1=O	.	-8.9%	.	-6.5%	2.6%
Clc1ccc(-c2cnn3c(-c4ccncc4)ccnc23)cc1	-0.8%	0.6%	1.9	2.51µM*	1.7%
CCOc1ccc(N2Nc3n[nH]c(N)c3N2)cc1	-2.5%	?	1.7	12.6µM*	1.1%
Cc1ccc(C(C)NC(=O)/C(C#N)=C\c2c(C)[nH]c3ccccc23)cc1 (stereo unspecified)	-14.2%	10µM*[quencher]	-6.6	-15.7%	25.1µM*
COc1ccc(Nc2cc(NCCCO)c([N+](=O)[O-])c3nonc23)cc1	.	.	2.9	.	.
O=C(Nc1ccc(F)cc1F)Nc1ccc(F)cc1F	3.4%	-3.5%	1.7	-0.9%	-5.4%
CC[C@H]1C(c2ccc(F)cc2)=NN(c2ccccc2)[C@@H]1CO	.	22.4µM*[quencher]	-2.9	?	?
Cn1c(SCC(=O)N=Nc2c(O)[nH]c3ccccc23)nc2ccccc21	-7.2%	-3.7%	1.4	-4.5%	-3.6%
CCn1c(C)nc2cc(C(=O)N/N=C(\C)c3ccc(OC)cc3O)ccc21	12.6µM*	-10.8%	1.1	?	10.9%
Cn1nc(-c2ccc(Cl)cc2)nc2c(=O)n(C)c(=O)nc1-2	?	-16.5%	-76.1*	8.91µM*	?
CC(C)CNC(=O)NC(=O)COc1c(F)c(F)cc(F)c1F	?	15.8µM*[quencher]	2.7	?	?
CCCC(=O)NC(=S)N1CCN(c2ccc([N+](=O)[O-])cc2)CC1	20.6%	-2.6%	-31.7*	?	-3.5%
CCCc1cc(=O)[nH]c2nnc(SCC)n12	.	7.7%	.	4.1%	1.8%
CCN(CC)c1ccc(NC(=S)NC(=O)c2cccs2)cc1	-29.6%	12.6µM*[quencher]	1.2	6.31µM*	18.5%
Cc1ccc(-n2nnnc2C(Cl)c2nnnn2-c2ccc(C)cc2)cc1	-1.9%	-16.6%	0.0	20µM*	?
COC(=O)[C@H](COC(C)(C)C)NC(=O)O[C@@H]1Cc2cc(OC)ccc2O[C@H]1c1cccc(OC)c1	0.4%	-10.8%	2.9	-9.0%	1.4%
Cc1ccc2c(c1)c(CC(NC(=O)c1ccccc1Oc1ccccc1)C(=O)O)cn2C(=O)OCc1ccccc1 (stereo unspecified)	.	.	8.6	.	.
Cc1ccc(N2C(=O)CS/C2=C(\C(Cl)=C(Cl)Cl)[N+](=O)[O-])cc1	0.9%	?	1.7	25.1µM*	?
Nc1c(C(=O)N/N=C/c2cccnc2)oc2nc(-c3ccco3)cc(-c3ccco3)c12	?	?	-7.3	15.8µM*	?
Cc1nn(CC(=O)N2CCC(N3CCCCC3)CC2)c(=O)c2c1sc1ccccc12	.	.	-1.2	.	.
O=S(=O)(NCCNS(=O)(=O)c1cccs1)c1cccs1	-1.3%	6.2%	1.0	6.6%	1.7%
CCCCc1nc2c(c3c1C[C@H](C)OC3)CN(C(=O)Nc1ccc(OC)cc1)CC2	7.5%[11.4 µM]	0.1%[11.6 µM]	1.5	3.1%[11.5 µM]	2.9%[11.6 µM]
